Results from PubChem BioAssay (NCI).
Compounds without any hit were thinned out: in the full panel of roughly 83,000, 20% have a hit.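 In brief: 96-well plates, 48 h treatment, single concentration, percent growth endpoint.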 Calls of active or inactive are those of the source. The calls were made as follows: active = growth percent below 10; inactive = the rest.

Tests used:
Test in all cases: NCI-60 one-dose screen, 48 h (100 = growth as untreated, 0 = no growth, -100 = all killed)
SK-MEL-2 melanoma = conditions: 10 µM unless noted
EKVX NSCLC = conditions: 10 µM unless noted
SN12C renal = conditions: 10 µM unless noted
UO-31 renal = conditions: 10 µM unless noted
TK-10 renal = conditions: 10 µM unless noted
ACHN renal = conditions: 10 µM unless noted
CAKI-1 renal = conditions: 10 µM unless noted
A498 renal = conditions: 10 µM
HL-60(TB) leukemia = conditions: 10 µM unless noted
MOLT-4 leukemia = conditions: 10 µM unless noted
SR leukemia = conditions: 10 µM unless noted
RPMI-8226 leukemia = conditions: 10 µM unless noted
OVCAR-8 ovarian = conditions: 10 µM unless noted
OVCAR-5 ovarian = conditions: 10 µM unless noted
OVCAR-4 ovarian = conditions: 10 µM unless noted
SK-OV-3 ovarian = conditions: 10 µM unless noted
IGROV1 ovarian = conditions: 10 µM unless noted
OVCAR-3 ovarian = conditions: 10 µM unless noted
HS 578T breast = conditions: 10 µM unless noted
CCRF-CEM leukemia = conditions: 10 µM unless noted

Measured: growth

C1CCC2(CC1)OOCNCOO2
inactive: SK-MEL-2 melanoma 102% | EKVX NSCLC 99% | SN12C renal 110% | UO-31 renal 93.6% | TK-10 renal 91.3% | ACHN renal 110% | CAKI-1 renal 93.1% | A498 renal 97.4% | HL-60(TB) leukemia 71.7% | MOLT-4 leukemia 77.9% | SR leukemia 62.8% | RPMI-8226 leukemia 102% | OVCAR-8 ovarian 101% | OVCAR-5 ovarian 109% | OVCAR-4 ovarian 112% | SK-OV-3 ovarian 105% | IGROV1 ovarian 104% | OVCAR-3 ovarian 103% | HS 578T breast 115%

CCCCCCCOC(C(=O)OCCN(CC)CC)(c1ccccc1)c1ccccc1
inactive: SK-MEL-2 melanoma 103% | EKVX NSCLC 76.1% | SN12C renal 93.6% | UO-31 renal 69% | TK-10 renal 77.8% | ACHN renal 92.3% | CAKI-1 renal 65.4% | A498 renal 82.4% | HL-60(TB) leukemia 79.1% | CCRF-CEM leukemia 82.5% | MOLT-4 leukemia 70.3% | RPMI-8226 leukemia 72.4% | OVCAR-8 ovarian 104% | OVCAR-5 ovarian 91.3% | OVCAR-4 ovarian 81.6% | IGROV1 ovarian 68.7% | OVCAR-3 ovarian 94.1% | HS 578T breast 94.5%

O=C(O)C(Cl)(Cl)C(F)(F)F
inactive: SK-MEL-2 melanoma 105% | EKVX NSCLC 105% | SN12C renal 104% | UO-31 renal 93.5% | TK-10 renal 98.3% | ACHN renal 107% | CAKI-1 renal 95% | A498 renal 95.1% | HL-60(TB) leukemia 110% | MOLT-4 leukemia 112% | SR leukemia 122% | RPMI-8226 leukemia 108% | OVCAR-8 ovarian 112% | OVCAR-5 ovarian 103% | OVCAR-4 ovarian 104% | SK-OV-3 ovarian 110% | IGROV1 ovarian 104% | OVCAR-3 ovarian 101% | HS 578T breast 95.9%

COc1cccc2c1c(C(=O)c1ccco1)cn2Cc1ccc(F)cc1
inactive: SK-MEL-2 melanoma 73.8% | EKVX NSCLC 172% | SN12C renal 72.4% | UO-31 renal 77.1% | TK-10 renal 143% | ACHN renal 107% | CAKI-1 renal 184% | A498 renal 135% | HL-60(TB) leukemia 162% | CCRF-CEM leukemia 177% | MOLT-4 leukemia 307% | OVCAR-8 ovarian 108% | OVCAR-5 ovarian 122% | OVCAR-4 ovarian 114% | SK-OV-3 ovarian 122% | OVCAR-3 ovarian 108% | HS 578T breast 122%
active: IGROV1 ovarian 8.63%

O=[As](O)(O)c1ccccc1[As](=O)(O)O
inactive: SK-MEL-2 melanoma 119% | EKVX NSCLC 110% | SN12C renal 110% | UO-31 renal 78.8% | TK-10 renal 119% | ACHN renal 91.1% | CAKI-1 renal 94.5% | A498 renal 102% | HL-60(TB) leukemia 113% | SR leukemia 91.3% | RPMI-8226 leukemia 109% | OVCAR-8 ovarian 99.7% | OVCAR-5 ovarian 92.6% | SK-OV-3 ovarian 111% | IGROV1 ovarian 135% | OVCAR-3 ovarian 103%

C[C@@]12CC[C@@H](O)C[C@@H]1CC[C@H]1[C@H]2CC[C@@]2(C)[C@H](c3ccc(=O)oc3)CC[C@@]12O
active: SK-MEL-2 melanoma -29.7% | EKVX NSCLC -86.4% | SN12C renal -24.9% | UO-31 renal -96.2% | TK-10 renal -81.4% | ACHN renal -90% | CAKI-1 renal -83.5% | A498 renal -29.9% | HL-60(TB) leukemia -30.6% | CCRF-CEM leukemia -9% | MOLT-4 leukemia -26.7% | RPMI-8226 leukemia -14.8% | OVCAR-8 ovarian -63.3% | OVCAR-5 ovarian -86.2% | OVCAR-4 ovarian -76.3% | IGROV1 ovarian -28.7% | OVCAR-3 ovarian -84.8% | HS 578T breast -14%

COc1cc2c(c(OC)c1OC)-c1ccc([O-])c(=O)cc1[C@@H](NC(C)=O)CC2.COc1cc2c(c(OC)c1OC)-c1ccc([O-])c(=O)cc1[C@@H](NC(C)=O)CC2.[Cu+2]
active: SK-MEL-2 melanoma -4.65% | HL-60(TB) leukemia -44.9% | CCRF-CEM leukemia 9.3% | IGROV1 ovarian -0.159% | OVCAR-3 ovarian -26.7%
inactive: EKVX NSCLC 62% | SN12C renal 43.5% | UO-31 renal 22.2% | TK-10 renal 71.7% | ACHN renal 53.6% | CAKI-1 renal 34.1% | A498 renal 14.9% | MOLT-4 leukemia 10.5% | OVCAR-8 ovarian 23.2% | OVCAR-5 ovarian 54.3% | OVCAR-4 ovarian 48.6% | SK-OV-3 ovarian 17.2%

NC(=O)C(Br)c1ccccc1 (stereo not drawn)
active: CAKI-1 renal -46%
inactive: SK-MEL-2 melanoma 83.9% | EKVX NSCLC 109% | SN12C renal 88.7% | UO-31 renal 102% | TK-10 renal 91.2% | ACHN renal 87.2% | A498 renal 87.4% | HL-60(TB) leukemia 97.7% | MOLT-4 leukemia 74.2% | SR leukemia 46.1% | RPMI-8226 leukemia 96.6% | OVCAR-8 ovarian 90.8% | OVCAR-5 ovarian 114% | OVCAR-4 ovarian 89.6% | SK-OV-3 ovarian 117% | IGROV1 ovarian 80.3% | OVCAR-3 ovarian 91.9% | HS 578T breast 103%

CC(C)(NC(=O)O[C@@H]1CN2CCC1CC2)c1csc(-c2ccc(F)cc2)n1
inactive: SK-MEL-2 melanoma 108% | EKVX NSCLC 89.5% | SN12C renal 95.4% | UO-31 renal 81.1% | TK-10 renal 91.9% | ACHN renal 98.4% | CAKI-1 renal 81.5% | A498 renal 90.6% | HL-60(TB) leukemia 90% | CCRF-CEM leukemia 98.3% | MOLT-4 leukemia 91.3% | RPMI-8226 leukemia 103% | OVCAR-8 ovarian 102% | OVCAR-5 ovarian 96.2% | OVCAR-4 ovarian 97.4% | SK-OV-3 ovarian 99.6% | IGROV1 ovarian 101% | HS 578T breast 98.2%

O=C1NC(=O)C(=Cc2cn(C(=O)c3ccccc3)c3ccccc23)C(=O)N1
inactive: SK-MEL-2 melanoma 96.5% | EKVX NSCLC 97.5% | SN12C renal 91.9% | UO-31 renal 64.2% | TK-10 renal 138% | ACHN renal 93.5% | CAKI-1 renal 92.8% | A498 renal 115% | HL-60(TB) leukemia 108% | MOLT-4 leukemia 88.3% | RPMI-8226 leukemia 114% | OVCAR-8 ovarian 92.3% | OVCAR-5 ovarian 94.7% | OVCAR-4 ovarian 92.1% | SK-OV-3 ovarian 91.5% | OVCAR-3 ovarian 108% | HS 578T breast 103%

O=C(c1cccc(O)c1O)c1cn(Cc2ccc(F)cc2)c2cccc(O)c12
inactive: EKVX NSCLC 52.4% | SN12C renal 34% | TK-10 renal 77% | ACHN renal 21.5% | CAKI-1 renal 21.5% | A498 renal 108% | OVCAR-8 ovarian 30.5% | OVCAR-5 ovarian 33.8% | OVCAR-4 ovarian 39% | SK-OV-3 ovarian 40.7% | OVCAR-3 ovarian 22.3% | HS 578T breast 45.5%
active: SK-MEL-2 melanoma -6.9% | UO-31 renal -10.3% | HL-60(TB) leukemia -32.8% | MOLT-4 leukemia 4.3% | RPMI-8226 leukemia 9.16% | IGROV1 ovarian -42.8%

C=CCn1cc(C=C2C(=O)N(C)C(=O)N(C)C2=O)c2ccccc21
active: A498 renal -90.6%
inactive: SK-MEL-2 melanoma 102% | EKVX NSCLC 84.4% | SN12C renal 102% | UO-31 renal 78.2% | TK-10 renal 120% | ACHN renal 98.9% | CAKI-1 renal 90.3% | HL-60(TB) leukemia 121% | CCRF-CEM leukemia 87.9% | MOLT-4 leukemia 97.6% | OVCAR-8 ovarian 83.1% | OVCAR-5 ovarian 14.9% | OVCAR-4 ovarian 97.6% | SK-OV-3 ovarian 87.4% | IGROV1 ovarian 95.6% | OVCAR-3 ovarian 96.1% | HS 578T breast 76%

CC(C)=CC1C(C(=O)OCc2cccc(Oc3ccccc3)c2)C1(C)C (stereo not drawn)
inactive: SK-MEL-2 melanoma 108% | EKVX NSCLC 82.4% | SN12C renal 94.5% | UO-31 renal 76.5% | TK-10 renal 96.6% | ACHN renal 91.6% | CAKI-1 renal 59.6% | A498 renal 69.6% | HL-60(TB) leukemia 119% | MOLT-4 leukemia 83.3% | RPMI-8226 leukemia 91.7% | OVCAR-8 ovarian 100% | OVCAR-5 ovarian 101% | OVCAR-4 ovarian 97.3% | SK-OV-3 ovarian 102% | IGROV1 ovarian 93.1% | OVCAR-3 ovarian 102% | HS 578T breast 101%

O=C(N/N=C/c1ccc(N(CCCl)CCCl)cc1)c1cccc2ccccc12
active: A498 renal -9.28%
inactive: SK-MEL-2 melanoma 81.2% | EKVX NSCLC 85.2% | SN12C renal 73.8% | UO-31 renal 78.7% | TK-10 renal 87.7% | ACHN renal 80.7% | CAKI-1 renal 80.5% | HL-60(TB) leukemia 29.5% | CCRF-CEM leukemia 56.6% | MOLT-4 leukemia 51.4% | RPMI-8226 leukemia 73.9% | OVCAR-5 ovarian 93% | OVCAR-4 ovarian 88.5% | SK-OV-3 ovarian 69.1% | IGROV1 ovarian 79.2% | OVCAR-3 ovarian 61.8% | HS 578T breast 69.4%

CCCCCCC(=O)NC1=C(N2CC2)C(=O)C(NC(=O)CCCCCC)=C(N2CC2)C1=O
inactive: SK-MEL-2 melanoma 73% | EKVX NSCLC 78.3% | SN12C renal 41.7% | UO-31 renal 43.1% | TK-10 renal 75.5% | ACHN renal 32.9% | CAKI-1 renal 45.6% | A498 renal 66.9% | HL-60(TB) leukemia 16.8% | MOLT-4 leukemia 49% | SR leukemia 40.7% | RPMI-8226 leukemia 56.1% | OVCAR-8 ovarian 32% | OVCAR-5 ovarian 93% | OVCAR-4 ovarian 30.9% | SK-OV-3 ovarian 39.8% | IGROV1 ovarian 20.3% | HS 578T breast 88.2%
active: OVCAR-3 ovarian -53.4%

COc1ccc(/C=C/c2cc(OC)c(OC)c(OC)c2)cc1NC(=O)/C=C/c1ccc(F)cc1
inactive: SK-MEL-2 melanoma 49.6% | EKVX NSCLC 47.3% | SN12C renal 39.6% | UO-31 renal 39% | TK-10 renal 88.4% | ACHN renal 48.4% | CAKI-1 renal 33.9% | MOLT-4 leukemia 13.5% | RPMI-8226 leukemia 51.8% | OVCAR-8 ovarian 36.7% | OVCAR-5 ovarian 57.5% | OVCAR-4 ovarian 61.4% | IGROV1 ovarian 46.9%
active: A498 renal -3.96% | HL-60(TB) leukemia -20% | SK-OV-3 ovarian -29% | OVCAR-3 ovarian -10.9% | HS 578T breast 5.66%
